Laboratory results: PubChem BioAssay (Tox21)
Inconclusive results are not listed. The source made the active and inactive calls. Unless noted, calls follow the shape of the dose curve; as a rule, active = well fitted curve in the direction sought with a large enough effect in the repeat runs; inconclusive = weak or mixed curves; inactive = no such curve, though single readings can be large; an effect the other way counts as inactive or inconclusive. Residues, ends and D or L forms follow the SMILES beside them.

What was measured:
[1] = qHTS assay to identify small molecule agonists of the RXR signaling pathway - cell viability counter screen (AID 1159529);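 also: HEK 293T cells carrying an RXR-alpha UAS beta-lactamase reporter; series mostly up to about 77 µM; nearly all actives have a fitted effect of over 50% in size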
Summary of the method: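 Steps: seed RXR-alpha-UAS-bla HEK 293T cells in assay medium containing 2% charcoal-stripped FBS; incubate 5 hr; add compounds in DMSO; incubate 16 hr at 37 C; after the bla read, add CellTiter-Glo and read luminescence at 30 min.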

[2] = qHTS assay to identify small molecule antagonists of the retinoid acid receptor (RAR) signaling pathway - cell viability counter screen (AID 1159551); also: nearly all actives have a fitted effect of over 35% in size
Summary of the method: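 Cells (C3RL4) are plated, incubated overnight, dosed with compound in DMSO, then given retinol at 1 uM final. After 6 h at 37 C, CellTiter-Glo is added and luminescence read following 30 min at room temperature.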

[3] = qHTS assay to identify small molecule antagonists of the retinoic acid receptor (RAR) signaling pathway (AID 1159552; also: nearly all actives have a fitted effect of over 50% in size)
Summary of the method: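 Retinol at 1 uM final stimulated RARE-luciferase expression in C3RL4 cells exposed to test compounds for 6 hr at 37 C. Reduced luminescence, read 30 min after detection reagent, indicated pathway antagonism.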

[4] = qHTS assay to identify small molecule agonists of the retinoic acid receptor (RAR) signaling pathway (AID 1159553)
Summary of the method: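 Seed C3RL4 reporter cells at 1,000 per well and incubate overnight at 37 C. Add compounds in DMSO, incubate 6 hr. Add luciferase reagent, wait 30 min at room temperature, read luminescence.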

[5] = qHTS assay to identify small molecule antagonists of the estrogen related receptor (ERR) signaling pathway from Tox21 library - cell viability counter screen (AID 1224834); also: nearly all actives have a fitted effect of over 30% in size
Summary of the method: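 ERR cells, 2,000/well; 6 h settle at 37 C/5% CO2; pin-tool compound transfer in DMSO; 17.5 h at 37 C; CellTiter-Fluor, 30 min; fluorescence intensity.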

[6] = target: Luciferin 4-monooxygenase (Photinus pyralis) (UniProt P08659); assay: qHTS assay to identify small molecule inhibitors of firefly luciferase (AID 1224835); also: series mostly up to about 120 µM; nearly all actives have a fitted effect of over 25% in size
Summary of the method: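 Biochemical qHTS: compounds run as interplate titrations against purified firefly enzyme, with D-luciferin and ATP each at its KM concentration. Light output recorded by CCD imaging.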

[7] = qHTS assay to identify small molecule agonists of the constitutive androstane receptor (CAR) signaling pathway - cell viability counter screen (AID 1224836); also: series mostly up to about 92 µM; nearly all actives have a fitted effect of over 45% in size
Summary of the method: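 Cells were seeded and incubated 4 hrs. Compounds were added across 15 concentrations together with PK11195 at 0.75 uM final. Plates were incubated 23 hrs at 37 C. CellTiter-Fluor was added and fluorescence measured.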

[8] = qHTS assay to identify small molecule antagonists of the constitutive androstane receptor (CAR) signaling pathway - cell viability counter screen (AID 1224837); also: series mostly up to about 92 µM; nearly all actives have a fitted effect of over 45% in size
Summary of the method: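 Viability was measured with CellTiter-Fluor in a HepG2 line carrying stably transfected hCAR and a CYP2B6-2.2kb construct. Cells were exposed for 23 hr at 37 C to 15 compound concentrations with 50 nM CITCO as agonist.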

[9] = target: Nuclear receptor subfamily 1 group I member 3 (Homo sapiens) (UniProt Q14994); assay: qHTS assay to identify small molecule antagonists of the constitutive androstane receptor (CAR) signaling pathway (AID 1224838);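 also: HepG2 cells stably expressing hCAR with CYP2B6 luciferase reporter stimulated by CITCO; nearly all actives have a fitted effect of over 40% in size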
Summary of the method: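 Antagonist mode used CITCO at a final 50 nM to activate CAR in human hepatoma HepG2 cells carrying stable hCAR and a 2.2 kb CYP2B6 promoter-luciferase construct. Compounds were tested at 15 concentrations over 24 h, with luminescence as the end point.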

[10] = target: Nuclear receptor subfamily 1 group I member 3 (Homo sapiens) (UniProt Q14994); assay: qHTS assay to identify small molecule agonists of the constitutive androstane receptor (CAR) signaling pathway (AID 1224839); also: series mostly up to about 92 µM; nearly all actives have a fitted effect of over 15% in size
Summary of the method: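 Cells were plated and incubated 4 hrs, then dosed with compounds at 15 concentrations. PK11195 was added to 0.75 uM final. After 24 hrs at 37 C, luciferase luminescence was measured.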

[11] = qHTS assay to identify small molecule antagonists of the estrogen related receptor signaling pathway with the pleiotropic PPARgamma coactivator (PGC) from Tox21 10K library - cell viability counter screen (AID 1224840; active = well fitted cell-killing curve with a large enough effect in the repeat runs, not every such curve was filed as active; also: nearly all actives have a fitted effect of over 40% in size)
Summary of the method: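 Multiplexed viability counter screen in the PGC/ERR cell line: cells treated with DMSO-dissolved compounds for 17.5 hours at 37 C, then viability measured as CellTiter-Fluor fluorescence.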

[12] = target: Thyrotropin receptor (Homo sapiens) (UniProt P16473); assay: qHTS assay to identify small molecule agonists of the thyroid stimulating hormone receptor (TSHR) signaling pathway (AID 1224843; calls by dose curve; also: nearly all actives have a fitted effect of over 45% in size)
Summary of the method: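 Agonist-mode screen: TSHR HEK293 cells received test chemicals for half an hour at room temperature, then HTRF cAMP detection reagents for one hour prior to fluorescence measurement. Each chemical ran as a 15-concentration series, triplicated.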

[13] = qHTS assay to identify small molecule antagonists of the estrogen related receptor signaling pathway with the pleiotropic PPARgamma coactivator (PGC) from Tox21 10K library (AID 1224841; call rule not given here; also: series mostly up to about 92 µM; actives are mostly falling curves and most rising ones were filed inactive; nearly all actives have a fitted effect of over 50% in size)
Summary of the method: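 Steps: plate 2,000 PGC/ERR cells per well; incubate 6 h at 37 C with 5% CO2; transfer compounds from DMSO stocks by pin tool; incubate 18 h at 37 C; add One-Glo; measure luminescence 30 min later.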

[14] = qHTS assay to identify small molecule agonists of the estrogen related receptor signaling pathway with the pleiotropic PPARgamma coactivator (PGC) from Tox21 10K library (AID 1224842); also: nearly all actives have a fitted effect of over 15% in size
Summary of the method: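 PGC/ERR reporter cell line, 2,000 cells per well, incubated 6 h at 37 C before 23 nL compound in DMSO was added. After 18 h at 37 C, One-Glo luminescence read following 30 min at room temperature.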

[15] = qHTS assay to identify small molecule antagonists of the estrogen related receptor (ERR) signaling pathway - cell viability counter screen (AID 1224818); also: series mostly up to about 46 µM
Summary of the method: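 ERR cells, 2,000/well; 6 h settle at 37 C/5% CO2; compound pin transfer (DMSO); 17.5 h at 37 C; CellTiter-Fluor, 30 min, fluorescence read.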

[16] = qHTS assay to identify small molecule antagonists of the estrogen related receptor (ERR) signaling pathway (AID 1224819;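 also: luminescence from an ERR-driven luciferase reporter measured with One-Glo reagent; series mostly up to about 46 µM; nearly all actives have a fitted effect of over 50% in size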)
Summary of the method: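 qHTS in ERR cells, 2,000/well, 1536 format. Cpd (DMSO) added after 6 h settle, 18 h 37 C. One-Glo luminescence, 30 min RT.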

[17] = qHTS assay to identify small molecule agonists of the estrogen related receptor (ERR) signaling pathway (AID 1224820)
Summary of the method: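 An ERR cell line provided by NTP was seeded at 2,000 cells per well and allowed to settle for 6 h before compounds in DMSO were added. After 18 h at 37 C, luciferase activity was measured by One-Glo luminescence.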

[18] = qHTS assay to identify small molecule antagonists of the estrogen related receptor signaling pathway with the pleiotropic PPARgamma coactivator (PGC) cell viability counter screen (AID 1224822;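 also: series mostly up to about 46 µM; viability read after 17.5 h compound exposure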)
Summary of the method: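 Multiplexed viability counter screen run in PGC/ERR cells treated with compounds for 17.5 h at 37 C; live-cell protease signal measured by CellTiter-Fluor fluorescence.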

Measured: Potency

Chain of Luciferin 4-monooxygenase (Photinus pyralis) (P08659 whole entry, looked up): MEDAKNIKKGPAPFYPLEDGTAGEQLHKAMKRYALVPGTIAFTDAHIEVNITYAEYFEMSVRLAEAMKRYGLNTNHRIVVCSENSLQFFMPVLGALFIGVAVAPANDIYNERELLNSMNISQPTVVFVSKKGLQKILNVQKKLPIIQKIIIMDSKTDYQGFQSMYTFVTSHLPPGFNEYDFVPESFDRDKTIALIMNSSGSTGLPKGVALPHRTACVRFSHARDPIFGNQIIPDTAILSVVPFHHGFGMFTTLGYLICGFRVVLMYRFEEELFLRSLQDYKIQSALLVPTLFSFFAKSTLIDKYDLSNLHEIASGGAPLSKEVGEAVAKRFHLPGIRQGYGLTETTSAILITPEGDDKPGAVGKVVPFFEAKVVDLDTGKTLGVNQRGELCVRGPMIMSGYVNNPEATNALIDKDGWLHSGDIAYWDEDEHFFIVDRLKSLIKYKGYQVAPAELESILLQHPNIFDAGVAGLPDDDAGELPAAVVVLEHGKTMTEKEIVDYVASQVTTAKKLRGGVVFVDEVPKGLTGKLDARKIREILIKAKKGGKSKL
Chain of Thyrotropin receptor (Homo sapiens) (P16473 whole entry, looked up): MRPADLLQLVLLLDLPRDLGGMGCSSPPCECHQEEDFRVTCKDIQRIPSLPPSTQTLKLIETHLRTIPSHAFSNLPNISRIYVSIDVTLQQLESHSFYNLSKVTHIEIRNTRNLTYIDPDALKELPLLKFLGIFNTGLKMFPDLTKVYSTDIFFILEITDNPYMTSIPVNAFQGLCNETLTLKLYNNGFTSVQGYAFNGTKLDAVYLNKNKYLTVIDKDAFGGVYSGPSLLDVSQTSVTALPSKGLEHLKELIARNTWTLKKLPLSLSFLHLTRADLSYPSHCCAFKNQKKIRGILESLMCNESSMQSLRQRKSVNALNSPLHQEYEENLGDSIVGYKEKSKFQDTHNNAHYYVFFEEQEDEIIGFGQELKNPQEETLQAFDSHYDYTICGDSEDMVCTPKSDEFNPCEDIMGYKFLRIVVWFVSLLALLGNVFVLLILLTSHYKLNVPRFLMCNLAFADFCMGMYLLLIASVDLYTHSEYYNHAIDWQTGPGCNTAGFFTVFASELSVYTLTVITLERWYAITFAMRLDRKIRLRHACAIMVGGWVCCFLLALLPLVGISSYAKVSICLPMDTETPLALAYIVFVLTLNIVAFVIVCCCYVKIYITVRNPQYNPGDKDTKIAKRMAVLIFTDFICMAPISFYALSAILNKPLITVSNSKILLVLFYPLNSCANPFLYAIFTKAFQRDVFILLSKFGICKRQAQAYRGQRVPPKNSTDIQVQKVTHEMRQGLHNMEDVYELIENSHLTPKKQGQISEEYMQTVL
Chain of Nuclear receptor subfamily 1 group I member 3 (Homo sapiens) (Q14994 whole entry, looked up): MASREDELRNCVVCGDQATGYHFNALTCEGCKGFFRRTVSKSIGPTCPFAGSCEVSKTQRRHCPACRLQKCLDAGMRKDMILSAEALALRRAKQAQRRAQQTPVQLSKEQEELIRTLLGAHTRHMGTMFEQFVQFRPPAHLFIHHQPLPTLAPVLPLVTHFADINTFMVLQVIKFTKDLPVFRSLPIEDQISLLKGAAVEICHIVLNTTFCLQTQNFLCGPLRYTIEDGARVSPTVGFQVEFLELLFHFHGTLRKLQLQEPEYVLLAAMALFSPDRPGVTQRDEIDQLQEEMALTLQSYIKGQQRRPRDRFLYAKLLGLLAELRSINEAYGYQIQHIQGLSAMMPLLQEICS

CC(O)CN(CCN(CC(C)O)CC(C)O)CC(C)O (stereo unspecified)
inactive: [1] | [2] | [3] | [4] | [5] | [6] | [7] | [8] | [9] | [10] | [11] | [12]

Nc1ccc(S(=O)(=O)Nc2nccs2)cc1
inactive: [1] | [2] | [3] | [4] | [5] | [6] | [7] | [8] | [11] | [13] | [14] | [12]

CNC[C@H](O)c1cccc(O)c1
inactive: [1] | [2] | [3] | [4] | [15] | [16] | [17] | [18] | [5] | [7] | [8] | [9] | [10] | [11]

O=C(O)CCCCCCCC(=O)O
inactive: [1] | [2] | [3] | [4] | [15] | [18] | [5] | [7] | [8] | [9] | [10] | [11] | [12]

CC1(C)[C@@H]2CC[C@@]1(C)C(=O)C2
inactive: [1] | [2] | [3] | [4] | [5] | [7] | [8] | [9] | [10] | [11] | [13] | [14] | [12]

CCOc1ccc(NC(=O)CC(C)O)cc1 (stereo unspecified)
inactive: [1] | [2] | [3] | [4] | [5] | [6] | [7] | [8] | [11] | [12]

CC(C)[C@@H]1CC[C@@H](C)C[C@H]1O
inactive: [1] | [2] | [3] | [4] | [5] | [7] | [8] | [9] | [10] | [11] | [12]

COC(=O)[C@H](Cc1ccccc1)NC(=O)[C@@H](N)CC(=O)O (H-Asp-Phe-OMe)
inactive: [1] | [2] | [3] | [4] | [5] | [6] | [7] | [8] | [11] | [12]

C1N2CN3CN1CN(C2)C3
inactive: [1] | [2] | [3] | [4] | [5] | [7] | [8] | [9] | [10] | [11] | [12]
